Targets with a hit are over-represented here; the source holds about 7,900 in all. About 0.6% of all pairs of compound and target were hits.
Compound: C1=CC=C(C=C1)[C@H](COC2=CC3=C(C=C2)NC(=O)N3)NC(=O)C4=CC=CN(C4=O)CC5=CC(=C(C=C5)F)F
Test: log2 fold change, soluble protein after heating vs DMSO (PISA); higher = thermal stabilisation; K562 cells, 10 uM, 30 min; active = over 0.2 and 3.5 SD of the protein, either way, in both replicates (recomputed)
How it was run: (§1)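 K562 cells at 2×10^6 cells/mL were treated with 10 μM compound for 30 min. Aliquots were heated for 3 min across 48°C-58°C, pooled, and extracted in PBS with 0.5% NP-40 at 4°C; soluble protein was the supernatant after 21,000xg for 90 min. Soluble protein was quantified by TMTpro 16plex LC-MS/MS with channel sums equalised, and reported as log2 fold change in thermal stability against DMSO controls, with values from duplicates.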

UniProt Q9UNS2, sequence (Q9UNS2 whole entry, looked up): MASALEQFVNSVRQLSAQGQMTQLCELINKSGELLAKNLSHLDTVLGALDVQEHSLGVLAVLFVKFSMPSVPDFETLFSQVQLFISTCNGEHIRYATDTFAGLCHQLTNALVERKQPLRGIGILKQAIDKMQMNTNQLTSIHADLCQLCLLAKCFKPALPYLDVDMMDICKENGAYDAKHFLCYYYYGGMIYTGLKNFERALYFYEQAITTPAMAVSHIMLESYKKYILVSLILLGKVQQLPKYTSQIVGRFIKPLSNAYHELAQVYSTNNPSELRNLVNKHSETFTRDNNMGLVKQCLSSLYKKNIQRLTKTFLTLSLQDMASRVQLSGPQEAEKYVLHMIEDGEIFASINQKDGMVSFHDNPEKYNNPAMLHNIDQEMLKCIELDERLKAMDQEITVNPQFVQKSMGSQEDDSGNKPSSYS
UniProt Q14061, sequence (Q14061 whole entry, looked up): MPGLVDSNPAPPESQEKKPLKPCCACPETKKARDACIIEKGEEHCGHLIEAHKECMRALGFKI
UniProt Q13901, sequence (Q13901 whole entry, looked up): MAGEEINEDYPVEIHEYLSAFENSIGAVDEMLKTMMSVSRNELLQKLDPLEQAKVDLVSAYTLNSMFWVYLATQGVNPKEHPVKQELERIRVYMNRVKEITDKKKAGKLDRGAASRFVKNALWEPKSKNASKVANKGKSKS
UniProt P51795, sequence (P51795 whole entry, looked up): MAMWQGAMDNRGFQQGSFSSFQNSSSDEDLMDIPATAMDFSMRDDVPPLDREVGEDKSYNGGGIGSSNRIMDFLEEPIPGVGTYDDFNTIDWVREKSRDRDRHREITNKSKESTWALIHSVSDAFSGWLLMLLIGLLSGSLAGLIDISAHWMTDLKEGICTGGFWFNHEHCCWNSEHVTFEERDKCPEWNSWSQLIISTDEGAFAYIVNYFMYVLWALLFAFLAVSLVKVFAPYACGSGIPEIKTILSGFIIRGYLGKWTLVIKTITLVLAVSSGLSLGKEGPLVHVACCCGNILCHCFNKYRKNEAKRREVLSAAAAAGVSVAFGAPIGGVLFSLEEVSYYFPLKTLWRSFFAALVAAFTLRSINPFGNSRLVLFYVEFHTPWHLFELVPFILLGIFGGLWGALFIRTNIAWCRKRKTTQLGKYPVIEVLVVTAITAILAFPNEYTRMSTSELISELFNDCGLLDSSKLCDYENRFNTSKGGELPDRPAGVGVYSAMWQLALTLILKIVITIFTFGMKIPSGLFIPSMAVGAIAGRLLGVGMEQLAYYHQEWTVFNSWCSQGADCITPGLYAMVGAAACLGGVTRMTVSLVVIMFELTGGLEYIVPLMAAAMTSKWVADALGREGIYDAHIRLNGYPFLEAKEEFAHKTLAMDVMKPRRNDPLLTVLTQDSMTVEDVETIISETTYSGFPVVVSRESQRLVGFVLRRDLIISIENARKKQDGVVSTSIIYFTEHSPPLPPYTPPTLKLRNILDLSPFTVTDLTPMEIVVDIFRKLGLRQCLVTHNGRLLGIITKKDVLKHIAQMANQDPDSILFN
UniProt Q7Z4R8, sequence (Q7Z4R8 whole entry, looked up): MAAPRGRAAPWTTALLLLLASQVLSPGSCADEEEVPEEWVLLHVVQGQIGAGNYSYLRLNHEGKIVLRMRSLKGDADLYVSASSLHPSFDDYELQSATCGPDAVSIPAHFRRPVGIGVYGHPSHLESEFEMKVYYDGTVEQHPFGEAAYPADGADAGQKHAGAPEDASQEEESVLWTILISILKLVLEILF
UniProt P55211, sequence (P55211 whole entry, looked up): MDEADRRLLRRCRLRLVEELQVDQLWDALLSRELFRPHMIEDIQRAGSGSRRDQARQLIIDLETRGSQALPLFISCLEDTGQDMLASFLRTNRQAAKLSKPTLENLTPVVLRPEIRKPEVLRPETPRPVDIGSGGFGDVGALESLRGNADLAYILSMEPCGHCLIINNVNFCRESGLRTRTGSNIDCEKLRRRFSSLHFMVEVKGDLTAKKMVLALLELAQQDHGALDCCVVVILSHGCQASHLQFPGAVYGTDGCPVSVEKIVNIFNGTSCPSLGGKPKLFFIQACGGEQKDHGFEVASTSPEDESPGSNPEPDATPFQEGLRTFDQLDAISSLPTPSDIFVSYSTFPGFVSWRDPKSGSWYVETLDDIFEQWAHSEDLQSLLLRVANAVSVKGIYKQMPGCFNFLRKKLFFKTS
UniProt Q9H9S4, sequence (Q9H9S4 whole entry, looked up): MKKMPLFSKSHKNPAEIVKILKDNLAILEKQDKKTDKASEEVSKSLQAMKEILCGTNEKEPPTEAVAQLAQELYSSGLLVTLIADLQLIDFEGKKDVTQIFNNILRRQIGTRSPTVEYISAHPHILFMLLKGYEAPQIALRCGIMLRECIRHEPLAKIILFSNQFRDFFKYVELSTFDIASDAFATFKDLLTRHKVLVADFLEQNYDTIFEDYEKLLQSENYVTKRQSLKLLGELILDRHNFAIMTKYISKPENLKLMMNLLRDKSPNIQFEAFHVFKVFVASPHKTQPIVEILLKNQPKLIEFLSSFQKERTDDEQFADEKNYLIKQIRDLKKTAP
UniProt Q8N668, sequence (Q8N668 whole entry, looked up): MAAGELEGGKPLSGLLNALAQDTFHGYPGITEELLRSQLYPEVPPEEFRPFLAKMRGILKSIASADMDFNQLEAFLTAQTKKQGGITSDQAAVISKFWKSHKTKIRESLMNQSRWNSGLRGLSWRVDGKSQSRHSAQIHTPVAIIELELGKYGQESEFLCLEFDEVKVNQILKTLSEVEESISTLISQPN
UniProt Q6UUV9, sequence (Q6UUV9 whole entry, looked up): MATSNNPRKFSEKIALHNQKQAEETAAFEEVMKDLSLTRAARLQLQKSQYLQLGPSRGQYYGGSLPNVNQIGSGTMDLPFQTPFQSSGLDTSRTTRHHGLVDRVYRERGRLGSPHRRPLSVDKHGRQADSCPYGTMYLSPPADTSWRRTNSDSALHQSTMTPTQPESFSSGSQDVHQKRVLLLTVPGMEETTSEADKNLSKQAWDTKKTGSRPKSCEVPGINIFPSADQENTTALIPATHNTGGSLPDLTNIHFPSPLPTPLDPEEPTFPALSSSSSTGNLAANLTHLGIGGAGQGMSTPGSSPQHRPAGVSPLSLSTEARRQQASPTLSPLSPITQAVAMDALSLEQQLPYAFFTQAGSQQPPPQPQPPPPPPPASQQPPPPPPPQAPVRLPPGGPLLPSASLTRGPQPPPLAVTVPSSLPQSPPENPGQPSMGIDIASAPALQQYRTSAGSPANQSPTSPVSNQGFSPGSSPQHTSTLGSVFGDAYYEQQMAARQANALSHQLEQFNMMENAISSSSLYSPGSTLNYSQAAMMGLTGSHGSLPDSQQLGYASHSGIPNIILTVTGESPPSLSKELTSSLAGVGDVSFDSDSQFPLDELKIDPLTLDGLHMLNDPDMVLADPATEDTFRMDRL
UniProt Q9Y2V0, sequence (Q9Y2V0 whole entry, looked up): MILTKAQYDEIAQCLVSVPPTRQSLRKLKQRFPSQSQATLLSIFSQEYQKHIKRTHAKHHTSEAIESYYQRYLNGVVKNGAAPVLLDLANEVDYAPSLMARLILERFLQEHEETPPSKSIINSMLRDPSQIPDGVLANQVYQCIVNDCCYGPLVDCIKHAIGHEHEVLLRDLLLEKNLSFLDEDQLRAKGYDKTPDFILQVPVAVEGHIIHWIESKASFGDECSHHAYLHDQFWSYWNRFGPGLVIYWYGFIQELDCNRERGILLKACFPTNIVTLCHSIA
UniProt P51911, sequence (P51911 whole entry, looked up): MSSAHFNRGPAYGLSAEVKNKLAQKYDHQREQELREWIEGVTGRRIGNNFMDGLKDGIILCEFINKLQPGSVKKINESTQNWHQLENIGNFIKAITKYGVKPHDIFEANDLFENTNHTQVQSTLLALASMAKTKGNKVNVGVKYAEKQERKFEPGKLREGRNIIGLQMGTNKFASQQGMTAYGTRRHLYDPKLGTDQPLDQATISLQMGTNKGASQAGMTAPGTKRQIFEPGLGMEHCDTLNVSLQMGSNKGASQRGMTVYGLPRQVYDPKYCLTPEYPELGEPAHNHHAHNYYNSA
UniProt Q5BKX5, sequence (Q5BKX5 whole entry, looked up): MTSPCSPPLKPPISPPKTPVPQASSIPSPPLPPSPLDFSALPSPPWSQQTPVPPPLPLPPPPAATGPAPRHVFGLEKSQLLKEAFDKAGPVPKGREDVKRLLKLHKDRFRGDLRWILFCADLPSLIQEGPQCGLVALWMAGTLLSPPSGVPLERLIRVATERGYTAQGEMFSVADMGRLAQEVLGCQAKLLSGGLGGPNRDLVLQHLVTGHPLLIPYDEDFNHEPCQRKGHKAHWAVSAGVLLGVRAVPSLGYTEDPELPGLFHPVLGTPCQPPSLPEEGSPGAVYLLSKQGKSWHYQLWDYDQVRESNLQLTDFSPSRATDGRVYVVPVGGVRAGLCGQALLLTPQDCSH
UniProt P15954, sequence (P15954 whole entry, looked up): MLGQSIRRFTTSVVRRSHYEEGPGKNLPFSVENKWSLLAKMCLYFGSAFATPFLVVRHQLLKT
UniProt A8MTT3, sequence (A8MTT3 whole entry, looked up): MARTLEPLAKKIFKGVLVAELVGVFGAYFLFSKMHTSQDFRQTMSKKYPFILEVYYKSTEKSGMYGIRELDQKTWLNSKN
UniProt Q6P5X5, sequence (Q6P5X5 whole entry, looked up): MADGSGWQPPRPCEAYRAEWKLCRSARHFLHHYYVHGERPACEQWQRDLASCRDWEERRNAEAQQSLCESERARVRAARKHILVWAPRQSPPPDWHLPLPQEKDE
UniProt Q9UJA2, sequence (Q9UJA2 whole entry, looked up): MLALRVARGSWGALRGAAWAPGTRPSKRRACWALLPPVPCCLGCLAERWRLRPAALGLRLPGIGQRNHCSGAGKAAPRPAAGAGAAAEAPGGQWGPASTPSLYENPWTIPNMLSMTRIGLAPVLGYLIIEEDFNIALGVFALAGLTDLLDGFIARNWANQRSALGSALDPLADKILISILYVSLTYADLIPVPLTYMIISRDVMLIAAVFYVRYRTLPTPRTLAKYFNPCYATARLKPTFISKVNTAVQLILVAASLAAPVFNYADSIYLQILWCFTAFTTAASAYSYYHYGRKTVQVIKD
UniProt Q9P0B6, sequence (Q9P0B6 whole entry, looked up): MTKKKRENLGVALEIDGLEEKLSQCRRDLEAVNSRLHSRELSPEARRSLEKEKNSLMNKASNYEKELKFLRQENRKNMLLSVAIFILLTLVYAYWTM

Row | Target | log2 fold change
1 | CRTC2 (UniProt Q53ET0) | 0.006 (inactive)
2 | CKS2 (UniProt P33552) | -0.084 (inactive)
3 | CASP8 isoform 9 (UniProt Q14790) | -0.013 (inactive)
4 | CDK2AP2 (UniProt O75956) | 0.026 (inactive)
5 | C6orf120 (UniProt Q7Z4R8) | -0.018 (inactive)
6 | CFAP47 (UniProt Q6ZTR5) | 0.068 (inactive)
7 | CEBPZOS (UniProt A8MTT3) | -0.044 (inactive)
8 | CCDC167 (UniProt Q9P0B6) | 0.153 (inactive)
9 | COPS3 isoform 2 (UniProt Q9UNS2) | 0.009 (inactive)
10 | CA1 (UniProt E5RIF9) | -0.021 (inactive)
11 | CAV2 (UniProt P51636) | 0 (inactive)
12 | CAB39L (UniProt Q9H9S4) | 0.088 (inactive)
13 | COX7C (UniProt P15954) | -0.023 (inactive)
14 | CRTC1 isoform 2 (UniProt Q6UUV9) | -0.036 (inactive)
15 | C22orf39 (UniProt Q6P5X5) | 0.126 (inactive)
16 | CLASP2 (UniProt O75122) | 0.059 (inactive)
17 | C1D (UniProt Q13901) | -0.019 (inactive)
18 | COMMD1 (UniProt Q8N668) | 0.099 (inactive)
19 | CHAF1A (UniProt Q13111) | 0.045 (inactive)

Compound: CC1=C(SC2=C1C(=N[C@H](C3=NN=C(N32)C)CC(=O)N)C4=CC=C(C=C4)Cl)C
Test: as above
How it was run: as §1

Row | Target | log2 fold change
20 | CD84 (UniProt Q9UIB8) | 0.167 (inactive)
21 | COMMD3-BMI1 (UniProt R4GMX3) | -0.114 (inactive)
22 | CDK2AP2 (UniProt O75956) | -0.017 (inactive)
23 | CDK19 (UniProt Q9BWU1) | 0.035 (inactive)
24 | CNN1 (UniProt P51911) | 0.228 (inactive)
25 | CCDC167 (UniProt Q9P0B6) | -0.037 (inactive)
26 | C15orf41 (UniProt Q9Y2V0) | 0.081 (inactive)
27 | CHPT1 (UniProt Q8WUD6) | 0.003 (inactive)
28 | CDCA2 (UniProt Q69YH5) | 0.035 (inactive)
29 | CRLS1 (UniProt Q9UJA2) | -0.005 (inactive)
30 | COX17 (UniProt Q14061) | 0.12 (inactive)
31 | CASP9 (UniProt P55211) | -0.045 (inactive)
32 | CLCN5 isoform 2 (UniProt P51795) | 0.028 (inactive)
33 | C19orf54 (UniProt Q5BKX5) | -0.014 (inactive)
34 | CPNE5 (UniProt Q9HCH3) | -0.16 (inactive)
35 | C22orf39 (UniProt Q6P5X5) | 0.145 (inactive)
36 | CLASP2 (UniProt O75122) | 0.117 (inactive)
37 | COG2 (UniProt Q14746) | 0.063 (inactive)
38 | CHAF1A (UniProt Q13111) | -0.026 (inactive)

Compound: CC1=C2C(=CC=C1)N=C(N(C2=O)C3=CC=CC=C3C)CN4C=NC5=C(N=CN=C54)N
Test: as above
How it was run: as §1

Row | Target | log2 fold change
39 | CRTC2 (UniProt Q53ET0) | -0.075 (inactive)
40 | CASP8 isoform 9 (UniProt Q14790) | 0.052 (inactive)
41 | C6orf120 (UniProt Q7Z4R8) | 0.37 (active)
42 | CDK19 (UniProt Q9BWU1) | 0.05 (inactive)
43 | CFAP47 (UniProt Q6ZTR5) | 0.173 (inactive)
44 | CEBPZOS (UniProt A8MTT3) | -0.105 (inactive)
45 | CNN1 (UniProt P51911) | -0.063 (inactive)
46 | C15orf41 (UniProt Q9Y2V0) | 0.014 (inactive)
47 | COPS3 isoform 2 (UniProt Q9UNS2) | 0.2 (inactive)
48 | CA1 (UniProt E5RIF9) | 0.187 (inactive)
49 | CDCA2 (UniProt Q69YH5) | 0.05 (inactive)
50 | CRLS1 (UniProt Q9UJA2) | -0.034 (inactive)
51 | COX17 (UniProt Q14061) | 0.022 (inactive)
52 | CAB39L (UniProt Q9H9S4) | 0.201 (inactive)
53 | CASP9 (UniProt P55211) | 0.102 (inactive)
54 | COX7C (UniProt P15954) | -0.073 (inactive)
55 | CLCN5 isoform 2 (UniProt P51795) | -0.023 (inactive)
56 | C19orf54 (UniProt Q5BKX5) | 0.059 (inactive)
57 | CRTC1 isoform 2 (UniProt Q6UUV9) | 0.018 (inactive)
58 | C1D (UniProt Q13901) | 0.028 (inactive)
59 | COMMD1 (UniProt Q8N668) | 0.007 (inactive)

Compound: Cc1sc2c(c1C)C(c1ccc(Cl)cc1)=N[C@@H](CC(=O)OC(C)(C)C)c1nnc(C)n1-2
Test: as above
How it was run: as §1

Row | Target | log2 fold change
60 | CD84 (UniProt Q9UIB8) | -0.079 (inactive)
61 | COMMD3-BMI1 (UniProt R4GMX3) | 0.002 (inactive)
62 | CRTC2 (UniProt Q53ET0) | 0.052 (inactive)
63 | CKS2 (UniProt P33552) | -0.08 (inactive)
64 | CASP8 isoform 9 (UniProt Q14790) | 0.033 (inactive)
65 | C6orf120 (UniProt Q7Z4R8) | -0.038 (inactive)
66 | CDK19 (UniProt Q9BWU1) | 0.021 (inactive)
67 | CEBPZOS (UniProt A8MTT3) | -0.022 (inactive)
68 | CNN1 (UniProt P51911) | -0.004 (inactive)
69 | CCDC167 (UniProt Q9P0B6) | -0.124 (inactive)
70 | C15orf41 (UniProt Q9Y2V0) | -0.011 (inactive)
71 | COPS3 isoform 2 (UniProt Q9UNS2) | 0.04 (inactive)
72 | C5orf30 (UniProt Q96GV9) | -0.417 (inactive)
73 | CA1 (UniProt E5RIF9) | 0.143 (inactive)
74 | CHPT1 (UniProt Q8WUD6) | -0.198 (inactive)
75 | CDCA2 (UniProt Q69YH5) | -0.003 (inactive)

Row | Target | log2 fold change
76 | CAV2 (UniProt P51636) | -0.046 (inactive)
77 | CRLS1 (UniProt Q9UJA2) | -0.01 (inactive)
78 | COX17 (UniProt Q14061) | -0.073 (inactive)
79 | CAB39L (UniProt Q9H9S4) | 0.285 (inactive)
80 | CASP9 (UniProt P55211) | 0.05 (inactive)
81 | COX7C (UniProt P15954) | -0.079 (inactive)
82 | CLCN5 isoform 2 (UniProt P51795) | 0.024 (inactive)
83 | C19orf54 (UniProt Q5BKX5) | 0.004 (inactive)
84 | CRTC1 isoform 2 (UniProt Q6UUV9) | 0.046 (inactive)
85 | CPNE5 (UniProt Q9HCH3) | 0.146 (inactive)
86 | C22orf39 (UniProt Q6P5X5) | -0.06 (inactive)
87 | C1D (UniProt Q13901) | 0.074 (inactive)
88 | COMMD1 (UniProt Q8N668) | 0.162 (inactive)
89 | CCNT2 (UniProt O60583) | 0.061 (inactive)
90 | COG2 (UniProt Q14746) | 0.141 (inactive)

— the supplement of paper PMC10849652
